# Measured values as given in publication PMC7862700, “An all-to-all approach to the identification of sequence-specific readers for epigenetic DNA modifications on cytosine”.
# Key:
# Assay in all cases: DAPPL (digital affinity profiling via proximity ligation, sequencing); 10 mM Tris-HCl pH 7.5, 50 mM NaCl, 1 mM DTT, 4% glycerol, room temperature, 30 min; GST-TFs on glutathione beads, 16-mer random dsDNA library, 0.1% formaldehyde crosslink after washing; high values mean tight binding
# FLI1 = molecular target: T1, FLI1 (Homo sapiens, UniProt Q01543 1-452); details: protein: recombinant; tags: N-terminal GST; dsDNA, one strand shown
# T1 sequence: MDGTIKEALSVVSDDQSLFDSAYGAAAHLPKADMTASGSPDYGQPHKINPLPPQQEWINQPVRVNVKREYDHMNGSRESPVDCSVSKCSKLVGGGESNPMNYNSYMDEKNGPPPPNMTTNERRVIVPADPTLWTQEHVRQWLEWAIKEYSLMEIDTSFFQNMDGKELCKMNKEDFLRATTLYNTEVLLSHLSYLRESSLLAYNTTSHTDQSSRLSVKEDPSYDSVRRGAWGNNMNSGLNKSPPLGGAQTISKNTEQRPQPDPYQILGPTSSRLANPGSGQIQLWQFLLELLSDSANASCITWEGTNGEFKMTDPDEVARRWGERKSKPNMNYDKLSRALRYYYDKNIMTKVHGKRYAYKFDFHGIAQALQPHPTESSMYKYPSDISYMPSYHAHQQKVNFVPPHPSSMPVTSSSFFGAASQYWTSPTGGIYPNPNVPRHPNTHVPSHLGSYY
# Method in brief: (§1)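 After expression in yeast as GST fusions, human transcription factors were bound to glutathione beads, DNA-barcoded and mixed with a tag-only sample. The pools were incubated with 200 nmole of a 16-mer random double-stranded DNA library in Tris/NaCl/DTT/glycerol buffer (30 min, room temperature), washed and crosslinked with 0.1% formaldehyde. Proximity ligation with BsaI/T4 ligase ran for 1 h at 37 °C, before PCR amplification and sequencing on an Illumina NextSeq500. Binding signal is a hexamer's read frequency for a factor divided by its frequency for the tag-only sample.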
# ELK1 = molecular target: T2, ELK1 (Homo sapiens, UniProt P19419 1-428); details: protein: recombinant; tags: N-terminal GST; dsDNA, one strand shown
# T2 sequence: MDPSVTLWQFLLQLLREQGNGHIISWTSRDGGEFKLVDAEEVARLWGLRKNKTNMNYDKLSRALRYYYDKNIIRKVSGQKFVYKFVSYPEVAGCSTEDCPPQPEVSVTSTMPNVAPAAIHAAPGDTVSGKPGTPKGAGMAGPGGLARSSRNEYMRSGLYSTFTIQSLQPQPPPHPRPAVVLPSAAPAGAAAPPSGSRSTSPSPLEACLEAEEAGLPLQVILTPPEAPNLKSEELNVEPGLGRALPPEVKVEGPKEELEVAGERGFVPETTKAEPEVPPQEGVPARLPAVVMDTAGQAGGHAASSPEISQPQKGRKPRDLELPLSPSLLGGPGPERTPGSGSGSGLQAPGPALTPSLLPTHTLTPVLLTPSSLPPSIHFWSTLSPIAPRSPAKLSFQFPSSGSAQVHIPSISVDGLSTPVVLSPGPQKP
# Method in brief: as §1
# GABPA = molecular target: T3, GABPA (Homo sapiens, UniProt Q06546 1-454); details: protein: recombinant; tags: N-terminal GST; dsDNA, one strand shown
# T3 sequence: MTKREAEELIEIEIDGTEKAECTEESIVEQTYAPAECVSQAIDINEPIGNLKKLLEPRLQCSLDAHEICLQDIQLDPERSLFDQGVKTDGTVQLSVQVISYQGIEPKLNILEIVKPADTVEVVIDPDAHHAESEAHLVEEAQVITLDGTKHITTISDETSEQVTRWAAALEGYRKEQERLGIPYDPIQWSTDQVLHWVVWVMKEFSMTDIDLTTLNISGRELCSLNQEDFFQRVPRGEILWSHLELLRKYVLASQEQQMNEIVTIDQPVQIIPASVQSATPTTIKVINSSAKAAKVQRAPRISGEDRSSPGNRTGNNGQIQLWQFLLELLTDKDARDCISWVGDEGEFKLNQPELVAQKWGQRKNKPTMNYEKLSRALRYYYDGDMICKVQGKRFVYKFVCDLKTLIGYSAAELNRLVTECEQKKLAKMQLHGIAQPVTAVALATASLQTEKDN
# Method in brief: as §1
# ERG = molecular target: T4, ERG (Homo sapiens, UniProt P11308 1-479); details: protein: recombinant; tags: N-terminal GST; dsDNA, one strand shown
# T4 sequence: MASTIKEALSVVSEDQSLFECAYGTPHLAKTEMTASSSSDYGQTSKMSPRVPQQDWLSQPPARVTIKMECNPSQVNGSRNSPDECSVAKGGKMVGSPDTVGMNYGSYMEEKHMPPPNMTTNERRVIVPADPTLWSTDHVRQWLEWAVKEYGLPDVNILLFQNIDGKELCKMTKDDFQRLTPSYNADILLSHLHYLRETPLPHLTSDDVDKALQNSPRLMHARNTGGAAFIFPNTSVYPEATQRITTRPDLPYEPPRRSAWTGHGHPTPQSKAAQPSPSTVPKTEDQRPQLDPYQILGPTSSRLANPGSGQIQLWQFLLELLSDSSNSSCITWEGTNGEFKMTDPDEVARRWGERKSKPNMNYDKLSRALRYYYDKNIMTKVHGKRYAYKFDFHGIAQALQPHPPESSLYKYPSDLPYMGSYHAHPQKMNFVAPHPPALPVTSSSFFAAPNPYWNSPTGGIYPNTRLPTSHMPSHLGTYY
# Method in brief: as §1
# ELF1 = ELF1 (Homo sapiens, UniProt P32519 1-619); details: protein: recombinant; tags: N-terminal GST; dsDNA, one strand shown
# Method in brief: as §1
# EHF = molecular target: T5, EHF (Homo sapiens, UniProt Q9NZC4 1-300); details: protein: recombinant; tags: N-terminal GST; dsDNA, one strand shown
# T5 sequence: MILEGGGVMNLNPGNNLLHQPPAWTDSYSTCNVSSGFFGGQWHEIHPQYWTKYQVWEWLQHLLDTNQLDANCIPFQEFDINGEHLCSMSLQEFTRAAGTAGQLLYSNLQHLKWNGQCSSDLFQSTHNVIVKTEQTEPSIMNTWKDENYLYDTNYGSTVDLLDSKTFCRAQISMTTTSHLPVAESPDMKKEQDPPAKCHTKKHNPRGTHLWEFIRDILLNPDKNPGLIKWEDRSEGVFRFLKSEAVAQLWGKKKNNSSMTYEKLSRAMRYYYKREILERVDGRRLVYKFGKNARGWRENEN
# Method in brief: as §1
# SPI1 = SPI1 (Homo sapiens, UniProt P17947 1-270); details: protein: recombinant; tags: N-terminal GST; dsDNA, one strand shown
# Method in brief: as §1
# SPIB = SPIB (Homo sapiens, UniProt Q01892 1-262); details: protein: recombinant; tags: N-terminal GST; dsDNA, one strand shown
# Method in brief: as §1
# ELK3 = molecular target: T6, ELK3 (Homo sapiens, UniProt P41970 1-407); details: protein: recombinant; tags: N-terminal GST; dsDNA, one strand shown
# T6 sequence: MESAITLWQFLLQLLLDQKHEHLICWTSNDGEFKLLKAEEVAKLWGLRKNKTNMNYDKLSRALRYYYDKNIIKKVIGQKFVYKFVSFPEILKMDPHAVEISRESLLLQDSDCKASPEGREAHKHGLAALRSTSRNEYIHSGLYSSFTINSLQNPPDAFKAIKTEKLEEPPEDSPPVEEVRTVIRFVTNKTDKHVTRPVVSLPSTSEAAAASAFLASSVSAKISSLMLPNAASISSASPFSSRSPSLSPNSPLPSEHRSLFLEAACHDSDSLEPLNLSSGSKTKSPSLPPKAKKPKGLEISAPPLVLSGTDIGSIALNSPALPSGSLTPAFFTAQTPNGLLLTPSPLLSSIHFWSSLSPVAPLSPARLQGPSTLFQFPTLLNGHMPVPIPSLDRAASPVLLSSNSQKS
# Method in brief: as §1
# FEV = molecular target: T7, FEV (Homo sapiens, UniProt Q99581 1-238); details: protein: recombinant; tags: N-terminal GST; dsDNA, one strand shown
# T7 sequence: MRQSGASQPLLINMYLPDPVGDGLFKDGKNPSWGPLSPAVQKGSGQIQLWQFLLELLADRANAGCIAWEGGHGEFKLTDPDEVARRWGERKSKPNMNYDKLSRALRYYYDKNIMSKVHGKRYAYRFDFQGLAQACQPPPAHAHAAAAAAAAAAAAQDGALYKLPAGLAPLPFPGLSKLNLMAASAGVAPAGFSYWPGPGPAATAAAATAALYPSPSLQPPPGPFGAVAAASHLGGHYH
# Method in brief: as §1
# ETV5 = ETV5 (Homo sapiens, UniProt P41161 1-510); details: protein: recombinant; tags: N-terminal GST; dsDNA, one strand shown
# Method in brief: as §1
# HSF1 = HSF1 (Homo sapiens, UniProt Q00613 1-529); details: protein: recombinant; tags: N-terminal GST; chain copies: 3; dsDNA, one strand shown
# Method in brief: as §1
# SPIC = molecular target: T8, SPIC (Homo sapiens, UniProt Q8N5J4 1-248); details: protein: recombinant; tags: N-terminal GST; dsDNA, one strand shown
# T8 sequence: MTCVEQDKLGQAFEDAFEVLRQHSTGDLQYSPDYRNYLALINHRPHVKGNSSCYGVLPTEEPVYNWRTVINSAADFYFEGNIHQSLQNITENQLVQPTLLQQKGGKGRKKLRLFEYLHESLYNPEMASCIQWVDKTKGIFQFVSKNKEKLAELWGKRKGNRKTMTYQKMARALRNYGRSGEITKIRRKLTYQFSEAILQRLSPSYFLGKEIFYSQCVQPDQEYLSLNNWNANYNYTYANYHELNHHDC
# Method in brief: as §1
# ELF4 = ELF4 (Homo sapiens, UniProt Q99607 1-663); details: protein: recombinant; tags: N-terminal GST; dsDNA, one strand shown
# Method in brief: as §1
# ELK4 = molecular target: T9, ELK4 (Homo sapiens, UniProt P28324-2 1-405); details: protein: recombinant; tags: N-terminal GST; dsDNA, one strand shown
# T9 sequence: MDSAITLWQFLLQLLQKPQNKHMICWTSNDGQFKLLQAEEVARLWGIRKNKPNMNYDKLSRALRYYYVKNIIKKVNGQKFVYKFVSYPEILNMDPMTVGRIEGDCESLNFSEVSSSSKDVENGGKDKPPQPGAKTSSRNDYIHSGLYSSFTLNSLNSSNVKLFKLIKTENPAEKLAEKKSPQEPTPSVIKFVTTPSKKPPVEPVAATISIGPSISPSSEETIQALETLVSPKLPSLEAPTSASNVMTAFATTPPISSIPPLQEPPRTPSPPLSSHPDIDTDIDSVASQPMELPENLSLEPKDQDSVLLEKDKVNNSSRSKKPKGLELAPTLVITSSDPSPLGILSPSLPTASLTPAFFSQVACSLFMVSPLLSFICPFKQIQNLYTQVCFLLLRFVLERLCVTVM
# Method in brief: as §1
# ETV2 = molecular target: T10, ETV2 (Homo sapiens, UniProt O00321 1-342); details: protein: recombinant; tags: N-terminal GST; dsDNA, one strand shown
# T10 sequence: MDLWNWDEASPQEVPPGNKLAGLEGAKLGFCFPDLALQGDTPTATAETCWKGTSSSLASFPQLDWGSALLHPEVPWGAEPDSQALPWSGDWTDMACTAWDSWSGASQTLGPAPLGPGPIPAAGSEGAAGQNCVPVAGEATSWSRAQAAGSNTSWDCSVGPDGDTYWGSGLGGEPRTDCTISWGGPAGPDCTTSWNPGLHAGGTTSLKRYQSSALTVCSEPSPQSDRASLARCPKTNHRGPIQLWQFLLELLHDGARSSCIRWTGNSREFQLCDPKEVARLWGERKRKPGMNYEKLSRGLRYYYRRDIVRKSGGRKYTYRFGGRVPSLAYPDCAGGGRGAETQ
# Method in brief: as §1
# ELF3 = molecular target: T11, ELF3 (Homo sapiens, UniProt P78545 1-371); details: protein: recombinant; tags: N-terminal GST; dsDNA, one strand shown
# T11 sequence: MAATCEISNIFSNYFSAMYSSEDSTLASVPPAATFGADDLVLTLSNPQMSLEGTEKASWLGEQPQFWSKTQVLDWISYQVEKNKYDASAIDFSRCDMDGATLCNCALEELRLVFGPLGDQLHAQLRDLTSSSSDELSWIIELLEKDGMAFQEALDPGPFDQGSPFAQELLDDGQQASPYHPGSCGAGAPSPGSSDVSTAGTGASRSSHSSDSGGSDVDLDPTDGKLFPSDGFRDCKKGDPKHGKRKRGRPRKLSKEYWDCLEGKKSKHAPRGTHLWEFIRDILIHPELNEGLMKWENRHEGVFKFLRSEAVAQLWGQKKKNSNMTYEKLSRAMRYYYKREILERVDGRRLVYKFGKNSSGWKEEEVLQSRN
# Method in brief: as §1
# CRX = CRX (Homo sapiens, UniProt O43186 1-299); details: protein: recombinant; tags: N-terminal GST; dsDNA, one strand shown
# Method in brief: as §1
# ETV1 = ETV1 (Homo sapiens, UniProt P50549 1-477); details: protein: recombinant; tags: N-terminal GST; dsDNA, one strand shown
# Method in brief: as §1
# HSF1, sequence (Q00613 whole entry): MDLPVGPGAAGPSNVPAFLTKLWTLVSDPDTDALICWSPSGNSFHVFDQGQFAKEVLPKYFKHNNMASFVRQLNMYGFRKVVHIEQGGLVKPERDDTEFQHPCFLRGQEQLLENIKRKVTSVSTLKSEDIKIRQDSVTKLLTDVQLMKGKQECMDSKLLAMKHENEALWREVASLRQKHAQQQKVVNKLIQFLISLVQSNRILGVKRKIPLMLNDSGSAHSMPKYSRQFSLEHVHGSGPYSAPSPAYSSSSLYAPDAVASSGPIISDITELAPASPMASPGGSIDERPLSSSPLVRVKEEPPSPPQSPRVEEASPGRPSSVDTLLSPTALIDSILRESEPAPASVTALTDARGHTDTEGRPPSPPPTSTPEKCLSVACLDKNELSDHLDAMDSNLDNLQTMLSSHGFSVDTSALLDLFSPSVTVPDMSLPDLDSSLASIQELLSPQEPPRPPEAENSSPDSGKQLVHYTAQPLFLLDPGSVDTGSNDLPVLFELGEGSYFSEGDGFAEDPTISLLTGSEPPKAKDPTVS
# ETV1, sequence (P50549 whole entry): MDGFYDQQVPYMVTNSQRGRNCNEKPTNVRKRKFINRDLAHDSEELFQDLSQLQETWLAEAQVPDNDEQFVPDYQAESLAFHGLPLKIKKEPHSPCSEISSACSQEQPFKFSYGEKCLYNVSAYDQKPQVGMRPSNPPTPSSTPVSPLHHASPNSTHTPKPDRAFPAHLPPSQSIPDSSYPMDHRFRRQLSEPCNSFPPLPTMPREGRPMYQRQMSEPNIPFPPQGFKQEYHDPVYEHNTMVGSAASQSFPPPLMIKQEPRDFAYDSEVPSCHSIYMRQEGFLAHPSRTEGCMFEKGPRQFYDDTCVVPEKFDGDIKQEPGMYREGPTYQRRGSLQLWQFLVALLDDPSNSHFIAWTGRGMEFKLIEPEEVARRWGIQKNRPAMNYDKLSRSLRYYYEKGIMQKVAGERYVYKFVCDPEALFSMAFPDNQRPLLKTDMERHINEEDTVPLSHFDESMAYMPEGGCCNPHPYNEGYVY
# ETV5, sequence (P41161 whole entry): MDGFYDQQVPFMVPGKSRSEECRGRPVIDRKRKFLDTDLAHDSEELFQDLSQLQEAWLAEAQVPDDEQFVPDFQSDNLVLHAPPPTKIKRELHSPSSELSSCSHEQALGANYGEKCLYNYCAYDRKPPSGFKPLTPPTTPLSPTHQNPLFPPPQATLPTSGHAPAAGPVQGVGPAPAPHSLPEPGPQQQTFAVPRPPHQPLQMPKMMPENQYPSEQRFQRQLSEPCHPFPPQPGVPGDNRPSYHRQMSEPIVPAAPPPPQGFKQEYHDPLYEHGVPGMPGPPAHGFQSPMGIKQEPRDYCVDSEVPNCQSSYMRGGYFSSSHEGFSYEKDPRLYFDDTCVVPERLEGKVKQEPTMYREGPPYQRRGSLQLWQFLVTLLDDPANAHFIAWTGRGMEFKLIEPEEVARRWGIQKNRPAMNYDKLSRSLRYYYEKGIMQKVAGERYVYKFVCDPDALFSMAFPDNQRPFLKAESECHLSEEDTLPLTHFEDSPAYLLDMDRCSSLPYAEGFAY
# SPIB, sequence (Q01892 whole entry): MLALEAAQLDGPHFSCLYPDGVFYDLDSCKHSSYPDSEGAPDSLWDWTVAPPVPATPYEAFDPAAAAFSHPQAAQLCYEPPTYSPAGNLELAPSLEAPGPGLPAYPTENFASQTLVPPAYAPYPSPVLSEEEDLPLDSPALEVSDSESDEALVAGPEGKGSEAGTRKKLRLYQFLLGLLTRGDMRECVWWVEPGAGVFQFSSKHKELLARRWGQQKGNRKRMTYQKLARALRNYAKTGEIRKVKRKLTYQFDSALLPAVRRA
# ELF4, sequence (Q99607 whole entry): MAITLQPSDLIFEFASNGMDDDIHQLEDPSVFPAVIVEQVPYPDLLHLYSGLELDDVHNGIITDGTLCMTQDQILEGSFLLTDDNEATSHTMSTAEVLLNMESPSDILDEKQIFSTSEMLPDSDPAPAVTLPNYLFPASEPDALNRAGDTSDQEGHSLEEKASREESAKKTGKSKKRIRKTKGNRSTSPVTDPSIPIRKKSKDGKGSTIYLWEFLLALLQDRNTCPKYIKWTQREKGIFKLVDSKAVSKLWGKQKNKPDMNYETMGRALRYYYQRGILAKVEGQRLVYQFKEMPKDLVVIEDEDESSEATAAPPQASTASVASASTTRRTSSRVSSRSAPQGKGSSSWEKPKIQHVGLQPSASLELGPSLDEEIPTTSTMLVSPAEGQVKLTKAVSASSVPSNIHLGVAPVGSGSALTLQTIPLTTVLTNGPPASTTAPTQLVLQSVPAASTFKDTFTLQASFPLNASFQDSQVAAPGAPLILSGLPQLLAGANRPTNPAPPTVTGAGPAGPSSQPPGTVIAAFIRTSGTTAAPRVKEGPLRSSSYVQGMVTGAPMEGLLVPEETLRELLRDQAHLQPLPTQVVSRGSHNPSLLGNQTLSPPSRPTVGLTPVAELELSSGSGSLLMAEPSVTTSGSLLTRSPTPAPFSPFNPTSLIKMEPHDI
# ELF1, sequence (P32519 whole entry): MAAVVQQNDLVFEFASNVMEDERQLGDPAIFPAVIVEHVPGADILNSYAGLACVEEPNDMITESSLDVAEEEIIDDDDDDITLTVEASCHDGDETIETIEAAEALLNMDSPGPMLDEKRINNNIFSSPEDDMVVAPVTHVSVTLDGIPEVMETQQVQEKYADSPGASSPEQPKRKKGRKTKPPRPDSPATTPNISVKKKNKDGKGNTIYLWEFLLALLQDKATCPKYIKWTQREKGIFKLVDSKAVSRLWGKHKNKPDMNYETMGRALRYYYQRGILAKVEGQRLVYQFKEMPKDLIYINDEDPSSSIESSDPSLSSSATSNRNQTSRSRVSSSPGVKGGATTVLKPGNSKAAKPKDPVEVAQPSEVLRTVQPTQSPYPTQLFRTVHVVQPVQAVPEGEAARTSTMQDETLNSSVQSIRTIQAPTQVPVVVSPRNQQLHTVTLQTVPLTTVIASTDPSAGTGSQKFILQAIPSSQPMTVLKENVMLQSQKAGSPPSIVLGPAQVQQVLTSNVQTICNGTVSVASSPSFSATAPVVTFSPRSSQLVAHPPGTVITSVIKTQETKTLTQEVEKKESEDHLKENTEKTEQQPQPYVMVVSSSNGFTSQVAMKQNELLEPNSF
# CRX, sequence (O43186 whole entry): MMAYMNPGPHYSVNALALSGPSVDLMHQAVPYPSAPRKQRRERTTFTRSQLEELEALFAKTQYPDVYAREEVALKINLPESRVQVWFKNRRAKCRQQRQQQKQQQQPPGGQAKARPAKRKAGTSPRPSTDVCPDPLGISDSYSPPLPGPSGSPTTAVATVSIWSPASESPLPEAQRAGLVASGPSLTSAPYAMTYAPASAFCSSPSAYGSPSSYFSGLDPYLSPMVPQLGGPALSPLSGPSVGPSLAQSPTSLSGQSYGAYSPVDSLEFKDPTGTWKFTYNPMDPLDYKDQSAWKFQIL
sequence,measurement,setting,value
ACCTGC,binding signal,FLI1,"1.37 fold enrichment (6-mer frequency, TF over GST control)"
same,binding signal,ELK1,"1.52 fold enrichment (6-mer frequency, TF over GST control)"
same,binding signal,GABPA,"1.39 fold enrichment (6-mer frequency, TF over GST control)"
same,binding signal,ERG,"1.39 fold enrichment (6-mer frequency, TF over GST control)"
same,binding signal,ELF1,"1.54 fold enrichment (6-mer frequency, TF over GST control)"
same,binding signal,EHF,"1.67 fold enrichment (6-mer frequency, TF over GST control)"
same,binding signal,SPI1,"1.46 fold enrichment (6-mer frequency, TF over GST control)"
same,binding signal,SPIB,"1.39 fold enrichment (6-mer frequency, TF over GST control)"
same,binding signal,ELK3,"1.33 fold enrichment (6-mer frequency, TF over GST control)"
same,binding signal,FEV,"1.5 fold enrichment (6-mer frequency, TF over GST control)"
same,binding signal,ETV5,"1.53 fold enrichment (6-mer frequency, TF over GST control)"
same,binding signal,HSF1,"1.27 fold enrichment (6-mer frequency, TF over GST control)"
same,binding signal,SPIC,"1.22 fold enrichment (6-mer frequency, TF over GST control)"
same,binding signal,ELF4,"1.47 fold enrichment (6-mer frequency, TF over GST control)"
same,binding signal,ELK4,"1.59 fold enrichment (6-mer frequency, TF over GST control)"
same,binding signal,ETV2,"1.39 fold enrichment (6-mer frequency, TF over GST control)"
same,binding signal,ELF3,"1.65 fold enrichment (6-mer frequency, TF over GST control)"
same,binding signal,CRX,"1.22 fold enrichment (6-mer frequency, TF over GST control)"
same,binding signal,ETV1,"1.57 fold enrichment (6-mer frequency, TF over GST control)"
